Screens deposited in PubChem BioAssay by National Center for Advancing Translational Sciences (NCATS).
This is a sample that favours compounds with a hit; in the whole collection about 19% have one here.
HT1080 IDH1KD tx – HT-1080 IDH1 knockdown cell toxicity (counter line). HT-1080 IDH1 knockdown viability, ATP luminescence, 48 h. Potency, µM (doses to about 46.1 µM), inactives show at the top dose activity, negative = toxicity, hits mostly cytotoxic. 360,000 tested, 2% active. AID 686971;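 further: potency means the concentration at half of the fitted maximal effect; 0% = DMSO wells and -100% = cell-free medium wells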
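Cytotoxicity counter-line: IDH1KD HT-1080, 48 h, CellTiter-Glo. Curves classed by r2, magnitude and activity.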
IL-1B inflam inh – inhibitors of inflammasome signaling (IL-1 beta secretion) | THP-1 LPS/ATP IL-1B secretion, AlphaLISA, 16 h; active compounds read low | activity change, % at 57.5 µM | 360,000 tested, 4.7% active; in the data active means activity change below about -50%; inconclusive means mostly about -30% to -49%
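THP-1 cells pretreated 1 hr with compounds (up to 57.5 uM final), then stimulated with LPS (250 ng/mL final) plus ATP (1.25 mM final); secreted IL-1B measured by AlphaLISA after 16 hr, decreased signal indicating inhibition.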
HT1080-NT tox – kills 2HG-producing HT-1080-NT fibrosarcoma cells; HT-1080-NT fibrosarcoma viability, CellTiter-Glo ATP luminescence, 48 h; Potency, µM (series often up to 46.1 µM), inactives show at the highest dose activity, negative = less viability, hits mostly cytotoxic; 360,000 tested, 1.6% active; AID 686970;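 further: NT is the 2HG producing partner of a matched IDH1 knockdown line; potency means the concentration at half of the fitted maximal effect; 0% = DMSO-treated cells and -100% = media-only wells without cells; nearly all actives have a fitted effect of over 55% in size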
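HT-1080-NT; 750 cells/well; 5% FBS RPMI; 48 h compound, 37 degrees C; CellTiter-Glo luminescence; curve fitting and curve-class assignment.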
DT40 TDP1 CPT – DT40-hTDP1 cell growth loss with CPT | chicken DT40 Tdp1-/-;hTDP1 cells + 20 nM CPT, ATP luminescence, 48 h | Potency, µM (series often up to 46.2 µM), for inactives: at the top dose activity change, negative = growth inhibition, actives largely listed as inhibitors | 420,000 tested, 12% active | AID 686979; further: potency means the concentration at half of the fitted maximal effect; nearly all actives have a fitted effect of over 55% in size
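Cell growth measured by CellTiter-Glo luminescence after a minimum 48 h, 37 C compound exposure with 20 nM CPT in Tdp1-knockout DT40 cells stably expressing hTDP1, seeded 400/well; qHTS titration format.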
TDP1 cell noCPT – qHTS for Inhibitors of human tyrosyl-DNA phosphodiesterase 1 (TDP1): qHTS in cells in absence of CPT; DT40 Tdp1-/- hTDP1 cells, no CPT, ATP luminescence, 48 h; Potency, µM (doses to about 46.2 µM), without a hit: at the top dose activity change, negative = growth inhibition, hits mostly inhibitors; 420,000 tested, 15% active; further: potency means the concentration at half of the fitted maximal effect; nearly all actives have a fitted effect of over 55% in size
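Growth kinetics read by CellTiter-Glo luminescence after ≥48 hr at 37 °C. Cells: DT40 Tdp1-/- stably carrying human TDP1, 400 per well, compound exposure in the absence of CPT (DMSO vehicle).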
An asterisk follows results filed as active; i = inactive; u = inconclusive; x = no result given; [ ] = remark or other dose. Unless noted, the call rests on the fitted dose curve; in most records, active means well fitted curve in the direction sought with a large enough effect; inconclusive means small, poorly fitted or top-dose-only effect, or another doubt; inactive means no such curve, though single readings can be large; an effect the other way counts as inactive or inconclusive. Unless noted, on the % scale 0 is the no-effect control and ±100 the full control effect.

SMILES	HT1080 IDH1KD tx	IL-1B inflam inh	HT1080-NT tox	DT40 TDP1 CPT	TDP1 cell noCPT
CC(C)NC(=O)N(C)C[C@H]1Oc2cc(Br)ccc2S(=O)(=O)N([C@H](C)CO)C[C@H]1C	-6%	21	6%	-26%	-7%
COc1ccc(C)cc1NC(=O)Nc1ccc(Br)cn1	-6%	36	1%	-2%	3%
CCCCCCn1c(CN2CCCCC2CC)nc2c1c(=O)n(C)c(=O)n2C (stereo not drawn)	0%	23	6%	23µM*	13µM*
COc1cc(NS(=O)(=O)c2ccc3[nH]c4c(c3c2)CCCC4)cc(OC)c1OC	x	x	x	0.92µM*	0.58µM*
CCOC(=O)c1c(C)[nH]c(C)c1S(=O)(=O)N1CCCCC1	0%	-1	10%	8%	5%
O=C(Oc1ccccc1)N1CCC2(CCCN(c3ccccc3)C2)CC1	x	x	x	0%	-20%
O=C(Nc1ccc(F)cc1)c1sc2cc(C(F)(F)F)cnc2c1-c1cccs1	-3%	-14	1%	u	18µM*
CCCN1CCC(C)(C(=O)Nc2cccc(OC(C)C)c2)C1 (stereo not drawn)	16%	30	0%	-8%	-7%
Cc1cc(C)c(C#N)c(Sc2nc(C)c([N+](=O)[O-])c(C)c2C#N)n1	4.6µM*	u	16µM*	3.7µM*	5.8µM*
CCN(c1ccccc1)c1nnc(NC(=O)Nc2ccc(Br)c(C)c2)s1	x	x	x	3.3µM*	4.1µM*
O=C(NCCCn1ccnc1)c1ccc(OCC(F)(F)F)cc1	18%	0	16%	6%	6%
O=C(NC1CC2CCCC(C1)N2CC(=O)N1CCCc2ccccc21)C1CCCCC1 (stereo not drawn)	21%	-9	10%	-11%	-30%
CCCCNC(=S)Nc1ccc(Cl)cc1	-3%	-9	-4%	u	23µM*
Cc1ccc(C2CC(=O)N3CN(Cc4ccco4)CSC3=C2C#N)cc1 (stereo not drawn)	12%	18	2%	-20%	-13%
C1=Cc2ccccc2/C1=C\c1ccc(/C=C2\C=Cc3ccccc32)cc1	x	x	x	-2%	-9%
Cc1ccccc1/C=N/N1C(=O)CSC1=S	1%	-5	14%	-14%	-20%
Cc1cccc(NC(=O)CSc2nnc(NC(=O)C3CC3)s2)c1C	5%	5	9%	-2%	-17%
CCOC(=O)c1cccc(NC(=O)CSc2ncc3c(n2)-c2ccc(Cl)cc2N(Cc2ccccc2)S3(=O)=O)c1	x	x	x	u	1.5µM*
O=C(N/N=C/c1ccc(Br)s1)c1ccc([N+](=O)[O-])cc1	u	-4	u	u	2.6µM*
Cc1cc(C)cc(NC(=O)CN2CCN(c3ccccc3)CC2)c1	-12%	0	8%	-18%	u
O=C(/C=C/c1ccccc1Cl)N1CCC(c2nc3ccccc3o2)CC1	x	x	x	u	21µM*
CC(=O)NCCC(=O)Nc1cc(S(=O)(=O)N2CCCCC2)ccc1N1CCCCC1	1%	-2	2%	u	23µM*
COc1ccccc1OCCCn1c(C)c(C#N)c2ccccc21	-12%	-11	-6%	21µM*	26µM*
CCOc1ccc(-c2nonc2NC(=O)c2oc3cc(C)ccc3c2C)cc1OCC	x	x	x	-8%	-25%
CC(C)(C)C(=O)Nc1ccc(C(=O)N/N=C/c2ccccc2OC(=O)c2ccccc2)cc1	u	96	u	6.5µM*	7.3µM*
SMILES	HT1080 IDH1KD tx	IL-1B inflam inh	HT1080-NT tox	DT40 TDP1 CPT	TDP1 cell noCPT
COc1ccc(OC)c2sc(N(CCN(C)C)C(=O)/C=C/c3cccs3)nc12	16µM*	-103*	18µM*	u	u
C[C@H](O)[C@@H]1C(=O)N2CCc3c([nH]c4ccccc34)[C@@H]2C[C@@H]1N(C)C(=O)NC1CCCCC1	-5%	-15	-5%	-17%	u
Cn1c(SCc2cccc([N+](=O)[O-])c2)nc2c(c1=O)SCC2	u	u	-21%	u	u
COCc1c(C(=O)N2CCN(Cc3ccc(C#N)cc3)CC2)oc2ccccc12	-1%	-11	-15%	-30%	21µM*
COc1ccc(N(CC(=O)N/N=C/c2cccnc2)S(=O)(=O)c2ccc(C)cc2)cc1OC	3%	i	6%	-12%	-16%
C[C@@H]1CN([C@H](C)CO)S(=O)(=O)c2ccc(C3=CCCCC3)cc2O[C@H]1CN(C)C(=O)Cc1cccnc1	1%	-24	0%	u	26µM*
CCS(=O)(=O)Nc1cc2c3c(c1)CCC(=O)N3CCC2	-5%	7	-3%	11%	-14%
O=C(Nc1ccc(S(=O)(=O)N2CCCC2)cc1)Nc1ccc(F)cc1F	-25%	-13	-2%	u	29µM*
CCn1c(CNC(=O)c2ccccc2F)cc2cc(C)ccc21	-6%	2	7%	0%	-18%
CC(C)N(Cc1nc(-c2ccccc2)no1)C(=O)COc1ccccc1	2%	1	4%	u	u
CN(Cc1ccc(Cl)c(Cl)c1)C(c1cc2ccccc2o1)c1nnnn1C(C)(C)C (stereo not drawn)	u	0	-18%	u	21µM*
Cc1ccc(S(=O)(=O)N2CCOCC2)cc1NC(=O)COc1cccc(Oc2ccccc2)c1	-13%	-3	-3%	u	u
CCCSc1nc(-c2ccccc2)[nH]c1S(=O)(=O)c1ccc(C)cc1	x	x	x	u	18µM*
CC(C)c1ccc(Nc2ncc3c(n2)CCN(C(=O)Nc2ccc(F)c(Cl)c2)C3)cc1	u	-13	u	u	u
CC(C)C[C@H]1CN=C(Nc2ccccc2)N1CC1CCC(C)CC1 (stereo partly drawn)	-25%	-4	-24%	u	18µM*
COc1ccc(C2CC(c3ccccc3)=NN2S(=O)(=O)c2ccccc2)cc1 (stereo not drawn)	-7%	0	-4%	7.3µM*	4.6µM*
Cc1ccc(NC(=O)CCC(=O)N2CCSc3ccccc32)cc1Cl	x	x	x	16µM*	u
CC(C)Nc1nnc(SCC(=O)Nc2ccc3c(c2)C(=O)c2ccccc2C3=O)s1	u	-11	-11%	u	18µM*
